Screens from PubChem.
FBW7 act: activators of human E3 ligase FBW7; AlphaScreen FBW7–phospho-cyclin E peptide binding, activator screen; normalized activity (activation), % at 26.1 µM; 0.13% of 650,000 active; AID 1259310; in the data active means normalized activity above about 1.9%;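 further: purified mutant Fbw7 with reduced substrate affinity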
Target sequence (Q969H0 whole entry, looked up): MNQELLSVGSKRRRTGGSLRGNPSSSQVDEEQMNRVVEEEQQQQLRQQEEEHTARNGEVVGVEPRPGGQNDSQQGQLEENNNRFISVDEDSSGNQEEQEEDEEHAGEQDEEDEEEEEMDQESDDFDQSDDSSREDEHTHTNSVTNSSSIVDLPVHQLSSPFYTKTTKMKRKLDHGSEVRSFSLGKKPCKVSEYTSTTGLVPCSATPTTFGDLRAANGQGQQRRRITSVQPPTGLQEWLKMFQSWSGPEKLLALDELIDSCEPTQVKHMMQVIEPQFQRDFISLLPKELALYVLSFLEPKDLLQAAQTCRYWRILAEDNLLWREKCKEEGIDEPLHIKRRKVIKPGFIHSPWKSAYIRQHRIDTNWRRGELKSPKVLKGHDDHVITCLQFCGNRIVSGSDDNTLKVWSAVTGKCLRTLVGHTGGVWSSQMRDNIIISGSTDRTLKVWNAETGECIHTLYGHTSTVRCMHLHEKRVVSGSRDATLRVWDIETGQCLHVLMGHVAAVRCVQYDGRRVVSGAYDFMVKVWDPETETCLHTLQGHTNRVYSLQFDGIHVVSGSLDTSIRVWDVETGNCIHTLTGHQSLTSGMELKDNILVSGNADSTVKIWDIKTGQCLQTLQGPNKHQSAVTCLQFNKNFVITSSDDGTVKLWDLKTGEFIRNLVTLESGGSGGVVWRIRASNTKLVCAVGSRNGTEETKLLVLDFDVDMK
MITF inh: inhibitors of human MITF; O75030; AlphaScreen MITF homodimerization, bead proximity signal; inhibition, % at 2.6 µM; 0.91% of 650,000 active; AID 1259374; in the data active means inhibition above about 50%
TEAD-YAP inh: TEAD-YAP interaction inhibition; HEK-TIYL cells, TEAD-Gal4/YAP UAS-luciferase luminescence; inhibition, % at 9.12 µM; 1.4% of 640,000 active; in the data active means inhibition above about 32%
GPR151 ag: activators of human GPR151. 1% of 650,000 active. activation, % at 11.2 µM. AID 1508602. PathHunter beta-arrestin GPR151 cells, luminescence. Q8TDV0; in the data active means activation above about 4.9%
GPR151 confirm: human GPR151 activation, confirmation screen | shares compounds with GPR151 ag | AID 1508609 | GPR151 PathHunter beta-arrestin cells, luminescence, 90 min; % of EA-reagent control over plate median | 6,700 tested, under 10 active | activation, % at 11.2 µM;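 active means mean percent activation across replicates above the confirmation screen cutoff of 4.91%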
GPR119 ag: activates human GPR119 in a GPR151 counter-screen | shares compounds with GPR151 ag | GPR119 PathHunter beta-arrestin cells, luminescence, 90 min; 0 = compound-well median, 100 = enzyme-acceptor control | activation, % at 11.2 µM | 0.3% of 6,700 active | AID 1508611;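 active means mean percent activation in the counterscreen above 29.09%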;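 further: counterscreen on off-target GPR119 to flag nonselective hits from the GPR151 activator screen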
Of the large screens only hits and unclear results are named; the others gave an inactive call (follow-up assays come after a bar, where shown); ! = a repeat was not active. A selection: hits, their analogues and other compounds. The true share with any hit is near 3.5%.

CCN(C)c1nc2nonc2nc1NC1CCCC1	GPR151 ag 5.2 | GPR151 confirm inactive | GPR119 ag inactive
O=[N+]([O-])c1ccc(/C=N/NC2=Nc3cccc4cccc2c34)cc1	GPR151 ag 6.3 | GPR151 confirm inactive | GPR119 ag inactive
COC(=O)COc1cccc2c1ccc1c3c(c(=O)oc12)CCCC3	none
Cc1ccc(NC(=O)C2CCCN2c2nn3c(=O)cc(C)nc3s2)c(Cl)c1 (stereo not given)	GPR151 ag 5.0 | GPR151 confirm inactive | GPR119 ag inactive
Cc1noc(C)c1-c1nc(N)c2ncn(Cc3ccc(C(F)(F)F)cc3)c2n1	GPR151 ag 5.8 | GPR151 confirm inactive | GPR119 ag inactive
CCOC(=O)COc1ccc(S(=O)(=O)Nc2ccc(Br)cc2)cc1	none
CC(NC(=O)COc1ccccc1)C(=O)NCc1cccc(C(F)(F)F)c1 (stereo not given)	none
COc1ccc(-n2cc(-c3ccccc3)c3c(NCCc4ccc(OC)c(OC)c4)ncnc32)cc1	GPR151 ag 5.1 | GPR151 confirm inactive | GPR119 ag inactive
COc1ccc(/C=N\Nc2nnc3c(n2)[nH]c2c(C)cccc23)cc1OC	GPR151 ag 9.7 | GPR151 confirm inactive | GPR119 ag inactive
COc1cccc(C2CC(=O)N3CN(c4ccccc4)CSC3=C2C#N)c1 (stereo not given)	none
N#Cc1ccc(N2CCN(C(=O)C34CC5CC(CC(C5)C3)C4)CC2)c(F)c1	none
O=C(NCc1ccco1)c1cccc(N2C(=O)C3C4C=CC(C5CC45)C3C2=O)c1 (stereo not given)	none
CC(=O)c1ccc(OCCCC(=O)NCc2ccco2)cc1	none
CCN1/C(=C/c2ccc3cc(NC(C)=O)ccc3[n+]2CC)Sc2cc(C)ccc21	none
Cc1ccccc1-n1c(SCC(N)=O)nc2ccccc2c1=O	GPR151 ag 5.2 | GPR151 confirm inactive | GPR119 ag inactive
Cn1c(SCC(=O)Nc2ccc3nc(SCC(=O)c4ccc(Cl)cc4)sc3c2)nnc1-c1ccc(N)cc1	FBW7 act 29.3, GPR151 ag 5.5 | GPR151 confirm inactive | GPR119 ag inactive
CCOC(=O)c1sc(C)c(C(=O)NC2CCCCC2)c1N	none
CCCOc1ccc(N2C(=O)CC(NCC34CC5CC(CC(C5)C3)C4)C2=O)cc1 (stereo not given)	GPR151 ag 5.2 | GPR151 confirm inactive | GPR119 ag inactive
CC(O)c1nc2ccccc2n1Cc1cccc(Cl)c1 (stereo not given)	GPR151 ag 5.2 | GPR151 confirm inactive | GPR119 ag inactive
C=Cc1ccc(Cn2c(C(=O)OC)c(NC(C)=O)c3c(C)c(C)sc32)cc1	GPR151 ag 5.4 | GPR151 confirm inactive | GPR119 ag inactive
CCc1nc2ccccc2n1CC(O)COc1ccccc1 (stereo not given)	none
CC(C)C(=O)NC(Nc1sc2c(c1C#N)CCCC2)(C(F)(F)F)C(F)(F)F	none
CC(C)c1nc(CNCc2c(C(=O)N3CCCN(C)CC3)nc3sccn23)cs1	GPR151 ag 6.9 | GPR151 confirm inactive | GPR119 ag inactive
NS(=O)(=O)c1ccc(NC(=O)CSc2nc3cc(Cl)ccc3s2)cc1	GPR151 ag 6.1 | GPR151 confirm inactive | GPR119 ag inactive
N#Cc1cnn(-c2nc3ccccc3s2)c1N	none
C/C(=N/Nc1nc(N2CCOCC2)nc(N2CCOCC2)n1)c1ccc(Cl)cc1	none
O=C(Nc1ccnn1C1CCN(Cc2ccccc2OCCO)CC1)c1cccc(F)c1	GPR151 ag 5.9 | GPR151 confirm inactive | GPR119 ag inactive
CCC1=[N+]([O-])C(C)(/C(C)=N\Nc2ccccc2)N(O)C1(C)C (stereo not given)	none
O=C(NCCC1=CCCCC1)C1CC(=O)N(C2CCCC2)C1 (stereo not given)	GPR151 ag 5.5 | GPR151 confirm inactive | GPR119 ag inactive
COc1cc(C(=O)Nc2ccc(C)c(C)c2)cc(OC)c1OC	none
OCCOCCNc1ncnc2ccc(I)cc12	GPR151 ag 5.4 | GPR151 confirm inactive | GPR119 ag inactive
CCCNC(=O)C(=O)Nc1ccccc1CC	GPR151 ag 6.7 | GPR151 confirm inactive | GPR119 ag inactive
CCOc1ccc(NC(=O)CC2S/C(=N\N=C(/C)c3ccc(Cl)cc3)NC2=O)cc1 (stereo not given)	GPR151 ag 6.7 | GPR151 confirm inactive | GPR119 ag inactive
COc1cc(C=O)ccc1OCC(=O)Nc1ccccc1C(=O)c1ccccc1	GPR151 ag 5.8 | GPR151 confirm inactive | GPR119 ag inactive
O=C(NCc1ccco1)/C(=C/c1ccc(Cl)cc1)NC(=O)c1ccco1	GPR151 ag 5.7 | GPR151 confirm inactive | GPR119 ag inactive
COc1ccc(-c2cc(Nc3ccc(Oc4ccccc4)cc3)nc(N)n2)cc1	none
CCOC(=O)c1c(NC(=O)c2cc3nc(-c4cccs4)cc(C(F)(F)F)n3n2)sc2c1CCC2	none
O=C(O)CCC(=O)Nc1cccc(-c2nnc(-c3ccccc3)o2)c1	GPR151 ag 5.0 | GPR151 confirm inactive | GPR119 ag inactive
COc1cc(Nc2nc(SCc3ccc(F)cc3)nc3ccccc23)cc(OC)c1	GPR151 ag 5.0 | GPR151 confirm inactive | GPR119 ag inactive
O=S(=O)(Nc1ccccc1F)c1cccc(S(=O)(=O)c2ccccc2)c1	GPR151 ag 5.3 | GPR151 confirm inactive | GPR119 ag inactive
COc1ccc(NC(=O)c2cc3cc(Cl)ccc3oc2=O)cc1	GPR151 ag 6.3 | GPR151 confirm inactive | GPR119 ag inactive
CC1Oc2cccnc2N(Cc2ccc(F)c(Cl)c2)C1=O (stereo not given)	none
NC(N)=NC(N)=Nc1cccc(Cl)c1	GPR151 ag 10.1! | GPR151 confirm inactive | GPR119 ag inactive
O=C(Nc1ccccc1-c1nc2ccccc2[nH]1)C1COc2ccccc2O1 (stereo not given)	none
COc1cc2nc(Nc3ccccc3)nc(Nc3ccc(N4CCOCC4)cc3)c2cc1OC	GPR151 ag 8.2 | GPR151 confirm inactive | GPR119 ag inactive
CSCCC(C)N1CCC(Oc2ccc(C(=O)NCc3ccncc3)cc2)CC1 (stereo not given)	GPR151 ag 5.0 | GPR151 confirm inactive | GPR119 ag inactive
COc1ccc(/C=C(\NC(=O)c2ccc(OC)cc2)C(=O)NC(C)C(=O)O)cc1 (stereo not given)	none
CCC(=O)N1CCN(c2ccc(NC(=O)c3cccs3)cc2)CC1	GPR151 ag 9.2 | GPR151 confirm inactive | GPR119 ag inactive
COc1cccc(C(Nc2cc(C)ccn2)c2ccc3cccnc3c2O)c1 (stereo not given)	TEAD-YAP inh 80, GPR151 ag 5.1 | GPR151 confirm inactive | GPR119 ag inactive
O=C(Nc1ccncc1)c1cc(-c2ccncc2)nc2ccccc12	GPR151 ag 5.2 | GPR151 confirm inactive | GPR119 ag inactive
COc1cc(Nc2nc(NCCO)c3ncn(-c4ccsc4)c3n2)cc(OC)c1OC	TEAD-YAP inh 36.8, GPR151 ag 5.6 | GPR151 confirm inactive | GPR119 ag inactive
COc1ccc(S(=O)(=O)Nc2ccc(O)c(Br)c2)cc1	GPR151 ag 5.9 | GPR151 confirm inactive | GPR119 ag inactive
COC(=O)C(C)N1C(=O)S/C(=C/c2ccsc2)C1=O (stereo not given)	none
